Records with an inconclusive call do not appear. Values without a mark were called inactive. Active and inactive are the calls of the source. The call rests on the fitted dose curve; in most records, active means well fitted cell-killing curve with a large enough effect; inconclusive means small, poorly fitted or top-dose-only effect; inactive means flat fitted curve, though single readings scatter.
test: HepG2 cells viability qHTS for Zika virus inhibitors (AID 1347168); details: Zika counter-screen; series mostly up to 45.9 µM; activity change, negative = cytotoxicity: at the top concentration
Text: Avindra Nath, Ph.D., National Institute of Neurological Disorders and Stroke (NINDS), Bethesda, MD
Radhakrishnan Padmanabhan, Ph.D., Georgetown University (GU), Washington D.C.
Zika Virus causes congenital defects, including microcephaly and is associated with Guillain-Barre syndrome, eningoencephalitis and myelitis in infected adult. […] Using a target-based approach, we hope to establish a screening paradigm to uncover novel, cell-active NS2B-NS3 protease (Zika Virus) specific inhibitors from NCATS' collection of small molecules using qHTS.
Four assay panel was created to identify potential Zika Virus inhibitors. Namely, (1) GU unlinked NS2B-NS3 AMC tagged protease qHTS, (2) GU unlinked NS2B-NS3 Rhodamine tagged protease qHTS, (3) NINDS linked NS2B-NS3 AMC tagged protease qHTS, (4) NINDS linked NS2B-NS3 Rhodamine tagged protease qHTS. Identified inhibitors were screened against the Vero and HepG2 cell viability assays using CellTiter Glo to exclude cytotoxic compounds.
Early Translation Branch (ETB)
National Center for Advancing Translational Sciences (NCATS), Rockville, MD
National Institute of Health (NIH), Bethesda, Maryland
Vero and HepG2 Cell Viability Assay:
Vero and HepG2 cell cytotoxicity were determined using a luminescent readout with CellTiter Glo reagent (Promega, Madison, WI), which is based on measuring the ATP content within cells. Briefly, 4 microL of Vero or HepG2 cells at 2.5 x 10^5 cells/mL in DMEM containing 4% FBS were dispensed into 1536-well solid bottom tissue treated white plate using a Multidrop Combi dispenser (Thermo Scientific). Plates were incubated at 37 degrees C, 95% humidity, and 5% CO2 overnight to allow for cell attachment. Compounds were dissolved in DMSO at different concentrations and transferred via pintool (Wako Automation), for a final concentration of 0.029 µM - 57 microM. Plates were again incubated for 24 to 48 hours, followed by a 2 microL addition of CellTiter Glo. Finally, plates were incubated for 30 minutes at 37 degrees C and 5% CO2 before being read on a ViewLux (Perkin Elmer) for luminescence.
On the % scale 0 is the no-effect control and ±100 the full control effect.

Compared with `CC1CCC(C(=O)N(c2cc(C#CC(C)(C)C)sc2C(=O)O)C2CCC(O)CC2)CC1` (stereo unspecified), `CN(C)c1cc(NC(=O)CNC(C)(C)C)c(O)c2c1C[C@@H]1C[C@H]3[C@H](N(C)C)C(=O)C(C(N)=O)=C(O)[C@@]3(O)C(=O)C1=C2O` is lower in “activity change, negative = cytotoxicity” value: 16.4% for the first, -14.5% for the second.

First: NC(=O)c1ccc2nc(-c3ccc(Oc4ccc(Cl)cc4)cc3)[nH]c2c1
Second: NC(=O)c1cccc2[nH]c(-c3ccc([C@H]4CCCN4)cc3F)nc12
The “activity change, negative = cytotoxicity” value of the first is lower: -21.8% for the first, -15.9% for the second.

Going from `C[C@H](NC(=O)C(=O)Nc1ccccc1C(C)(C)C)C(=O)N[C@@H](CC(=O)O)C(=O)COc1c(F)c(F)cc(F)c1F` to `CC(=O)Nc1ccc([C@H](C)C(=O)Nc2ncc(C(C)C)s2)cc1`, the “activity change, negative = cytotoxicity” value rises from -1.43% to 1.78%.

Going from `O=c1cc(-c2ccccc2)oc2cc(O)c(O)c(O)c12` to `Cc1ccn(-c2ccc(-c3ncco3)cc2)c(=O)c1-c1ccc2nc(N)ncc2c1`, the “activity change, negative = cytotoxicity” value falls from 5.98% to -2.63%.

For `Cc1cc(OCCCc2c(C(=O)O)n(Cc3cccnc3)c3c(-c4c(COc5ccc(N6CCN([S+](C)(=O)[O-])CC6)cc5)nn(C)c4C)cccc23)cc(C)c1Cl`, the “activity change, negative = cytotoxicity” value was -20.7%.

In the case of `CS(=O)c1ccc(-c2nc(-c3ccc(F)cc3)c(-c3ccncc3)[nH]2)cc1` (stereo unspecified), the outcome is reported as “inactive”.

In the case of `CC1(C)CCC(CN2CCN(c3ccc(C(=O)NS(=O)(=O)c4ccc(NCC5CCOCC5)c([N+](=O)[O-])c4)c(Oc4cnc5[nH]ccc5c4)c3)CC2)=C(c2ccc(Cl)cc2)C1`, the “activity change, negative = cytotoxicity” value is reported as 7.38% [at 26.9 µM].
